Structures can show the parent of a compound that is named as a salt. ± gives the standard deviation of the averaged measurements.

This experiment has as its system E. coli TESEC Mtb DapB. Kind of experiment: growth (OD600 after 10 h); higher = more growth (less inhibition). To be noted: arabinose induction (level): High; compound 0.1 mM; raw OD600 reference: median of DMSO wells […], cell-free background 0.041. The protocol: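 TESEC E. coli strains in which the native enzyme is deleted and replaced by arabinose-inducible Mtb Asd, DapB, CysH or TrpD, each grown in its selective medium. Strains were screened against the Prestwick library at 0.1 mM and 1% DMSO in 384-well format at low and high arabinose induction. Growth is read as OD600 after 10 h in triplicate.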
The molecule `CC(=O)Oc1cccc2c1C(=O)c1c(OC(C)=O)cc(C(=O)O)cc1C2=O` [Diacerein] showed a growth of 0.208 ± 0.019.
`COc1ccc(-c2cc(=S)ss2)cc1` [Anethole-trithione] had a growth of 0.193 ± 0.0052.
`O=C(O)Cc1ccccc1Nc1c(Cl)cccc1Cl` [Diclofenac sodium] had a growth of 0.166 ± 0.0086.
As for `CCN1CCC[C@H]1CNC(=O)c1c(O)c(Cl)cc(Cl)c1OC` [Raclopride], the growth worked out at 0.173 ± 0.013.
`COc1ccc(C[C@@H]2c3cc(OC)c(OC)cc3CC[N@+]2(C)CCC(=O)OCCCCCOC(=O)CC[N@@+]2(C)CCc3cc(OC)c(OC)cc3[C@H]2Cc2ccc(OC)c(OC)c2)cc1OC` [Cisatracurium besylate] gave a growth of 0.168 ± 0.022.
Take `CN(C)CCOC(=O)C(c1ccccc1)C1(O)CCCC1` (centres undefined) [Cyclopentolate hydrochloride]: the growth is 0.192 ± 0.021.
With `CCCCOc1ccc(C(=O)CCN2CCCCC2)cc1` [Dyclonine hydrochloride], the growth came to 0.149 ± 0.0069.
For the molecule `CC[C@H]1OC(=O)[C@H](C)[C@@H](O[C@H]2C[C@@](C)(OC)[C@@H](O)[C@H](C)O2)[C@H](C)[C@@H](O[C@@H]2O[C@H](C)C[C@H](N(C)C)[C@H]2O)[C@](C)(O)C[C@@H](C)/C(=N\OCOCCOC)[C@H](C)[C@@H](O)[C@]1(C)O` [Roxithromycin], the growth turned out to be 0.0507 ± 0.0027.
With `CCOC(=O)O[C@]1(C(=O)OCCl)CC[C@H]2[C@@H]3CCC4=CC(=O)C=C[C@]4(C)[C@H]3[C@@H](O)C[C@@]21C` [Loteprednol etabonate], the growth amounted to 0.174 ± 0.027.
The molecule `c1ccc2c(CC3=NCCN3)cccc2c1` [Naphazoline hydrochloride] had a growth of 0.184 ± 0.011.
The molecule `O=C(N/N=C/c1ccc([N+](=O)[O-])o1)c1ccc(O)cc1` [Nifuroxazide] gave a growth of 0.0553 ± 0.0015.
As for `COCCOC(=O)C1=C(C)NC(C)=C(C(=O)OC/C=C/c2ccccc2)C1c1cccc([N+](=O)[O-])c1` (centres undefined) [Cilnidipine], the growth was 0.169 ± 0.0093.
Under `CCN(CC)CCOC(=O)c1ccc(N)cc1` [Procaine hydrochloride] stands 0.203 ± 0.026.
`COc1cccc(N(C)C(=S)Oc2ccc3c(c2)CCCC3)n1` [Liranaftate] gave a growth of 0.196 ± 0.013.
Consider `CC(C)(Sc1cc(C(C)(C)C)c(O)c(C(C)(C)C)c1)Sc1cc(C(C)(C)C)c(O)c(C(C)(C)C)c1` [Probucol], for which the growth is 0.207 ± 0.014.
Molecule `C[C@@H]1[C@H](O)[C@@H](C)/C=C/C=C/C=C/C=C/C=C/C=C/C=C/[C@H](O[C@@H]2O[C@H](C)[C@@H](O)[C@H](N)[C@@H]2O)C[C@@H]2O[C@](O)(C[C@@H](O)C[C@@H](O)[C@H](O)CC[C@@H](O)C[C@@H](O)CC(=O)O[C@H]1C)C[C@H](O)[C@H]2C(=O)O` [Amphotericin B] gave a growth of 0.208 ± 0.019.
For the molecule `C[C@@H](O)[C@H]1C(=O)N2C(C(=O)O)=C(S[C@@H]3CN[C@H](C(=O)N(C)C)C3)[C@H](C)[C@H]12` [Meropenem], the growth came to 0.135 ± 0.0089.
In turn, `CC1CCc2cc(F)cc3c(=O)c(C(=O)O)cn1c23` (centres undefined) [Flumequine] showed a growth of 0.0826 ± 0.0024.
Under `O=C1CC2(CCCC2)CC(=O)N1CCCCN1CCN(c2ncccn2)CC1` [Buspirone hydrochloride] stands 0.1852 ± 0.0015; under `CC[C@]12CCCN3CCc4c(n(c5ccccc45)[C@@](O)(C(=O)OC)C1)[C@@H]32` [Vincamine], 0.191 ± 0.015.
`N#CC(c1ccc(Cl)cc1)c1c(Cl)cc(-n2ncc(=O)[nH]c2=O)cc1Cl` (centres undefined) [Diclazuril] registered a growth of 0.0518 ± 0.0015.
Regarding `CCOC(=O)[C@H](CCc1ccccc1)N[C@H]1CCc2ccccc2N(CC(=O)O)C1=O` [Benazepril HCl], the growth was determined as 0.198 ± 0.0085.
Turning to `C[C@H](CCC(=O)O)[C@H]1CC[C@H]2[C@@H]3[C@H](O)C[C@@H]4C[C@H](O)CC[C@]4(C)[C@H]3CC[C@]12C` [Chenodiol], the growth is 0.168 ± 0.026.
In the case of `CC(=O)CC(c1ccccc1)c1c(O)c2ccccc2oc1=O` (centres undefined) [Warfarin], the growth worked out at 0.2 ± 0.011.
Under `O=C1CN(/N=C/c2ccc(-c3ccc([N+](=O)[O-])cc3)o2)C(=O)N1` [Dantrolene sodium salt] stands 0.192 ± 0.016; under `Nc1nc2c(ncn2COC(CO)CO)c(=O)[nH]1` [Ganciclovir], 0.21 ± 0.023.
In turn, `Cc1ccc(C(=O)c2cc(O)c(O)c([N+](=O)[O-])c2)cc1` [Tolcapone] had a growth of 0.0526.
Molecule `Fc1ccc([C@@H]2CCNC[C@H]2COc2ccc3c(c2)OCO3)cc1` [Paroxetine Hydrochloride] registered a growth of 0.172 ± 0.027.
Under `COc1ccc(CN2CCN(C(c3ccc(F)cc3)c3ccc(F)cc3)CC2)c(OC)c1OC` [Lomerizine hydrochloride] stands 0.0966 ± 0.0085; under `C[C@@H]1C[C@H]2[C@@H]3CCC4=CC(=O)C=C[C@]4(C)[C@@]3(Cl)[C@@H](O)C[C@]2(C)[C@@]1(OC(=O)c1ccco1)C(=O)CCl` [Mometasone furoate], 0.297 ± 0.12.
As to `Cc1cccc(Nc2ccncc2S(=O)(=O)NC(=O)NC(C)C)c1` [Torsemide], the growth was 0.197 ± 0.021.
As to `COc1nc(C)nc(Cl)c1NC1=NCCN1` [Moxonidine], the growth was found to be 0.209 ± 0.016.
With `NC(=O)c1cccnc1` [Nicotinamide], the growth worked out at 0.214 ± 0.01.
The figure for `NCCCC(O)(P(=O)(O)O)P(=O)(O)O` [Alendronate sodium] is 0.214 ± 0.022; for `NNC(=O)c1ccncc1` [Isoniazid] it is 0.194 ± 0.0035; for `CC(C)OC(=O)C(C)(C)Oc1ccc(C(=O)c2ccc(Cl)cc2)cc1` [Fenofibrate] it is 0.176 ± 0.015.
Molecule `CCC[C@@H]1C[C@@H](C(=O)N[C@@H]([C@H]2O[C@H](SC)[C@H](O)[C@@H](O)[C@H]2O)[C@@H](C)O)N(C)C1` [Lincomycin hydrochloride] had a growth of 0.172 ± 0.03.
As for `CS(=O)(=O)OCCCCOS(C)(=O)=O` [Busulfan], the growth is 0.209 ± 0.0074.
Take `CC[C@H]1OC(=O)C[C@@H](O)[C@H](C)[C@@H](O[C@@H]2O[C@H](C)[C@@H](O[C@H]3C[C@@](C)(O)[C@@H](O)[C@H](C)O3)[C@H](N(C)C)[C@H]2O)[C@@H](CC=O)C[C@@H](C)C(=O)/C=C/C(C)=C/[C@@H]1CO[C@@H]1O[C@H](C)[C@@H](O)[C@@H](OC)[C@H]1OC` [Tylosin]: the growth worked out at 0.0739 ± 0.0012.

The record behind these values is the supplement of paper PMC9262897, “Low-cost anti-mycobacterial drug discovery using engineered E. coli” (Nature Communications, 2022).
